From PubChem BioAssay (NCI)
About 83,000 compounds went through this panel and 20% of them were active in at least one assay; those are over-represented in the sample as a whole.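 Single-concentration screen, 48 h exposure, 96-well plates. Endpoint: percent growth. Below 10 = active.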 Unmarked numbers belong to inactive results. Activity calls are given as the source filed them.

Tested on: CCRF-CEM leukemia
Experiment: NCI-60 one-dose screen, 48 h (100 = growth as untreated, 0 = no growth, -100 = all killed)
Details: 10 µM

SMILES | growth
CCCCCCCNc1nc(C=O)ncc1-c1ccc(C(F)(F)F)cc1 | 83.9%
CCCCCCN1CCN(Cc2ccc(N(CC)CC)cc2)C(=O)C1=O | 9.18% (active)
O=C(Nc1cccc(-n2cc(-c3ccncc3)c(-c3ccc(O)c(Cl)c3)n2)c1)Nc1ccc(Cl)c(Cl)c1 | 0.782% (active)
S=C1SCC(c2ccccc2)S1 (stereo not given) | 101%
COc1cccc(C(=O)Nc2ccc(CN3CCc4nc5cc(OC)c(OC)cc5cc43)cc2)c1 | 28.7%
COc1ccc(-c2nn(-c3cccc(NC(=O)c4cc(C(F)(F)F)cc(C(F)(F)F)c4)c3)cc2-c2ccncc2)cc1Cl | 64.4%
O=C(Nc1ccccc1)Nc1cccc(-n2cc(-c3ccncc3)c(-c3ccc(O)c(Cl)c3)n2)c1 | 29.9%
N#CCCN1C/C(=C/c2ccc(Cl)cc2)C(=O)/C(=C/c2ccc(Cl)cc2)C1 | -3.01% (active)
COc1ccc(-c2nn(-c3cccc(NC(=O)c4cccc(C(F)(F)F)c4)c3)cc2-c2ccncc2)cc1Cl | 7.1% (active)
COc1ccc([N+](=O)[O-])c(C(=O)O)c1 | 112%
O=C(Nc1cccc(-n2cc(-c3ccncc3)c(-c3ccc(O)c(Cl)c3)n2)c1)c1cccc(C(F)(F)F)c1 | 19.8%
COc1cccc(NC(=O)c2sc3nc4c(cc3c2N)C(O)CCC4)c1 (stereo not given) | 11.2%
O=S(=O)(NCCCNc1nccc(-c2c(-c3ccc(F)cc3)nc3sccn23)n1)c1ccc2ccccc2c1 | 28.3%
COc1ccc(-c2nn(-c3cccc(NC(=O)Nc4cccc(C(F)(F)F)c4)c3)cc2-c2ccncc2)cc1Cl | 2.2% (active)
COc1ccc(-c2nn(-c3cccc(NC(=O)c4ccc(Cl)c(Cl)c4)c3)cc2-c2ccncc2)cc1Cl | 61.7%
Cc1c(Cl)cccc1NC(=O)c1sc2nc3c(cc2c1N)C(=O)CCC3 | 7.08% (active)
COc1cc(/C=C/C(=O)c2ccc(Cl)cc2)ccc1OS(=O)(=O)c1ccc(C)cc1 | 12.9%
O=C(N/N=C/c1cc2ccccc2c2ccccc12)c1cc(O)c(O)c(O)c1 | 11.3%

SMILES | growth
COc1ccc(-c2nn(-c3cccc(NC(=O)c4ccc(N5CCOCC5)c(C(F)(F)F)c4)c3)cc2-c2ccncc2)cc1Cl | 38.3%
COc1ccc(-c2cc(/C=C/C(=O)c3cc(OC)c(OC)c(OC)c3)[nH]n2)cc1OC | 4.09% (active)
CC1=C(N2CCOCC2)C(N2CCOCC2)=C(C)C(=O)C1=O | 102%
Cc1ccc(C)c(C(O)(c2cc(C)ccc2C)C2(O)CCCCC2)c1 | 94.3%
COc1ccc(-c2nn(-c3cccc(NC(=O)c4ccc5c(c4)OCCO5)c3)cc2-c2ccncc2)cc1Cl | 7.54% (active)
Cc1ncc(-c2ccoc2)c(NC2CCCCCC2)n1 | 107%
O=S(=O)(NCCNc1nccc(-c2c(-c3ccc(F)cc3)nc3sccn23)n1)c1ccc2ccccc2c1 | 61.7%
COc1ccc2c(c1)nc(N)c1c3cccnc3cn21 | 22.7%
O=C(Nc1cccc(-n2cc(-c3ccncc3)c(-c3ccc(O)c(Cl)c3)n2)c1)c1ccc(Cl)c(Cl)c1 | 33%
CCN1CCCC1CNC(=O)c1ncc(-c2ccc(C(F)(F)F)cc2)c(NC2CCCCCC2)n1 (stereo not given) | 63.3%
Clc1ccc(-c2cn(-c3ccccc3)c(-c3ccccc3)n2)c(Cl)c1 | 34.8%
CCCCCCCCCCCCCCCC(=O)OC1[C@@H](OC(=O)CCCCCCCCCCCCCCC)[C@@H](C(=O)N[C@@H](CCCCN)C(=O)OC)O[C@H]1n1cnc2c(=O)[nH]c(NC(=O)C(C)C)nc21 (stereo not given in full) | 86%
O=c1oc2cc(OS(=O)(=O)c3ccccc3)ccc2c2c1CCCCC2 | 37.2%
O=C1Nc2ccccc2C1=NC1CCCCC1 | 108%
O=C(Nc1cccc(-n2cc(-c3ccncc3)c(-c3ccc(O)c(Cl)c3)n2)c1)c1ccc(N2CCOCC2)c(C(F)(F)F)c1 | 20.2%
O=C(Nc1ccc(OS(=O)(=O)c2ccccc2)cc1)C12CC3CC(CC(C3)C1)C2 | 40.2%
O=C(Nc1cccc(-n2cc(-c3ccncc3)c(-c3ccc(O)c(Cl)c3)n2)c1)c1cc(C(F)(F)F)cc(C(F)(F)F)c1 | 29.5%
